Binding remaining, % of control data for 34 compounds are collected here from PubChem BioAssay AID485284 (NMMLSC, 2010).

Entries with a potency or affinity are not part of this list.

The nature of the assay: inhibitors of CD8+ T cell–vesicle binding, dose response, mouse 2C CD8+ T cells, flow cytometry (AID 485284).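 Further: drosophila derived vesicles carrying Ld MHC with QL9 peptide plus B7-1 and ICAM-1; vesicle binding seen as anti-B7-1 PE fluorescence on CD8 gated cells.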 As to conditions: 2C mouse CD8+ T cell-exosome binding; at 45 µM (top of the series).
For `CC(C)(C)Nc1nc2nonc2nc1NC(C)(C)C`, the binding remaining, % of control worked out at 147%.
Take `CCOC(=O)C1CCN(C(=O)c2ccc(NC(=O)C3CCCO3)cc2)CC1` (centres undefined): the binding remaining, % of control came out at 218%.
Then `O=C(NNC(=S)NC(=O)c1ccco1)c1ccc(F)cc1`, with 159%; and `C[N+]1(C)CC2([N+](=O)[O-])CC=C(Oc3ccccc3)C([N+](=O)[O-])(C2)C1` (centres undefined), with 24.8%; and `Cc1cc(F)ccc1S(=O)(=O)N1CCCOC1CNC(=O)C(=O)NC1CCCC1` (centres undefined), with 67.8%.
On to `CC(C)[C@H]1C(=O)Nc2ccccc2N1C(=O)N[C@@H](Cc1ccccc1)C(=O)N[C@@H](Cc1ccccc1)C(=O)O`, for which the binding remaining, % of control stood at 168%.
Take `Cc1ccsc1C(=O)OCC(=O)N1CCN(c2ccccc2)CC1`: the binding remaining, % of control was 129%.
In the case of `Cc1ccc2c(Cl)cc(Cl)c(OCC(=O)OCC(=O)Nc3ccc(C#N)cc3)c2n1`, the binding remaining, % of control turned out to be 141%.
For `COc1ccc([C@H]2CC(=O)C=C(c3cc(F)ccc3OC)C2)cc1`, the binding remaining, % of control came to 109%.
On to `O=C(Nn1cnc2ccccc2c1=O)C1CCCCC1`, for which the binding remaining, % of control is 106%.
With `CCCCN1C(=O)NC(NC(=O)C2CC2)(C(F)(F)F)C1=O` (centres undefined), the binding remaining, % of control stood at 136%.
In the case of `CCC(C)S(=O)(=O)c1snnc1C` (centres undefined), the binding remaining, % of control turned out to be 164%.
Next, `Cc1ccc(S(=O)(=O)N2CCN(S(=O)(=O)N(C)C)CC2)c(C)c1`: 32.6%.
For `CCOC(=O)c1sc(NC(=O)C2CC(=O)N(c3ccccc3OC)C2)nc1C` (centres undefined), the binding remaining, % of control is 141%.
Next, `COc1ccccc1CNC(=O)c1ccc(N(C)S(=O)(=O)c2ccc(C)cc2)cc1`: 156%.
Then `O=C(Cc1ccc2c(c1)OCCO2)Nc1cccc(S(=O)(=O)N2CCOCC2)c1`, with 135%; and `O=C(NC(=S)Nc1nc(-c2ccccc2)cs1)c1cccs1`, with 173%; and `Cc1c(NS(=O)(=O)CC23CCC(CC2=O)C3(C)C)c(=O)n(-c2ccccc2)n1C` (centres undefined), with 21%.
Next, `CN(C)S(=O)(=O)c1ccc(C(=O)NCCc2ccco2)cc1`: 128%.
With `Cc1c(Cl)cccc1NC(=O)c1cc(C2CC2)on1`, the binding remaining, % of control worked out at 86%.
As for `CN(C)S(=O)(=O)c1cccc(-n2sc3ccccc3c2=O)c1`, the binding remaining, % of control came to 73.9%.
Next, `CN(CC(=O)Nc1cc(S(=O)(=O)N2CCCC2)ccc1Cl)Cc1ccc2c(c1)OCO2`: 63%; `CC(C)C(C(=O)NC1=NCCS1)c1ccc(Cl)cc1` (centres undefined): 31.2%; `NC(=O)C1CCN(c2nc(-c3cc4ccccc4o3)cs2)CC1`: 44.2%.
Next, `O=C(CC12CC3CC(CC(C3)C1)C2)N/N=C/c1ccc([N+](=O)[O-])o1`: 70.5%; `COc1cc(CNCc2cccnc2)ccc1OCC(=O)NC1CCCCC1`: 128%; `COC(=O)c1ccc(OC(=O)CS(=O)c2ccccc2[N+](=O)[O-])cc1` (centres undefined): 97.9%.
With `CCOC(=O)c1cnc(=O)[nH]c1C`, the binding remaining, % of control is 189%.
For `O=C(c1ccco1)N1CCN(C(c2ccccc2Cl)c2nnnn2Cc2ccco2)CC1` (centres undefined), the binding remaining, % of control was found to be 17.4%.
With `O=C(Cn1cc2c(n1)CCCC2)NCc1ccccn1`, the binding remaining, % of control came out at 106%.
Next, `CCN(CC)S(=O)(=O)c1ccc2c3c(cccc13)C(=O)N2`: 56.2%; `CCOc1ccc(CCNC(=O)CCS(=O)(=O)c2ccc(C)cc2)cc1OCC`: 94%; `CCCNC(=O)c1nc2ncc(Br)cn2n1`: 153%.
With `COc1ccc(NC(=O)COC(=O)c2cc(Cl)ccc2O)cc1S(=O)(=O)N1CCCCC1`, the binding remaining, % of control turned out to be 75.3%.
